Measured values as given in PubChem BioAssay AID1159580 (chemical genetic matrix, 2015).
The campaign covered roughly 5,500 compounds. About 2,000 (36%) were called active. Roughly 18% stayed inconclusive and do not appear here. Some of the results follow. Values without a mark were called inactive. Rule as the data show it: active = normalized growth mostly below about 0.91 (no sharp cut-off); inconclusive = no clear call, values can overlap the other calls; inactive = mostly above about 0.92.

Experiment: chemical genetic growth profiling, strain panel (AID 1159580);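 also: tested at 20 µM; growth read once vehicle control cultures reached saturation at 30 °C; 1 = growth at the plate median or of vehicle wells; lower values mean less growth of the strain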
Settings: S. cerevisiae deletion strains, growth OD
[1] = locus YHR030C, strain SLT2, active compounds read low
[2] = locus YHR079C, strain IRE1, active compounds read low
[3] = locus YJL095W, strain BCK1, active compounds read low
[4] = locus YJR066W, strain TOR1, active compounds read low
[5] = locus YLR113W, strain HOG1, active compounds read low
[6] = locus YNL183C, strain NPR1, active compounds read low
[7] = locus YOR231W, strain MKK1, active compounds read low
[8] = locus YPL256C, strain CLN2, active compounds read low

Structure (SMILES): CCN(CC)CC#CCOC(=O)C(O)(c1ccccc1)C1CCCCC1 (centres undefined)
- normalized growth (locus YAL013W, strain DEP1, active compounds read low): 1
- normalized growth (locus YAL040C, strain CLN3, active compounds read low): 1
- normalized growth (locus YCL061C, strain MRC1 (second series), active compounds read low): 1
- normalized growth (locus YDR150W, strain NUM1, active compounds read low): 1
- normalized growth (locus YDR363W, strain ESC2, active compounds read low): 1.01
- normalized growth (locus YER002W, strain NOP16, active compounds read low): 1.06
- normalized growth [1]: 0.985
- normalized growth [2]: 0.996
- normalized growth [3]: 1.05
- normalized growth [4]: 0.927
- normalized growth [5]: 1.04
- normalized growth (locus YNL128W, strain TEP1, active compounds read low): 1.11 [resistant] (active)
- normalized growth (locus YNL175C, strain NOP13, active compounds read low): 1.06
- normalized growth [6]: 0.96
- normalized growth (locus YNL197C, strain WHI3, active compounds read low): 1.05
- normalized growth (locus YNL224C, strain SQS1, active compounds read low): 1.02
- normalized growth (locus YOR083W, strain WHI5 (second series), active compounds read low): 0.998
- normalized growth [7]: 0.989
- normalized growth (locus YPL055C, strain LGE1, active compounds read low): 1
- normalized growth (locus YPL241C, strain CIN2, active compounds read low): 1
- normalized growth [8]: 1

Structure (SMILES): CC[N+](C)(CC)CCOC(=O)C(O)(c1ccccc1)C1CCCCC1 (centres undefined)
- normalized growth [1]: 0.989
- normalized growth [2]: 1
- normalized growth [3]: 0.982
- normalized growth [4]: 0.901
- normalized growth [5]: 1.03
- normalized growth [6]: 0.913
- normalized growth [7]: 0.988
- normalized growth [8]: 0.989
